From PubChem BioAssay (Tox21)
Records with an inconclusive call do not appear. A call without a number means that no potency is given here. Unmarked numbers belong to inactive results. Active and inactive are the calls of the source. Unless noted, calls follow the shape of the dose curve; as a rule, active = well fitted curve in the direction sought with a large enough effect in the repeat runs; inconclusive = weak or mixed curves; inactive = no such curve, though single readings can be large; an effect the other way counts as inactive or inconclusive.

Assays:
[1] = qHTS assay to identify small molecule antagonists of the estrogen related receptor (ERR) signaling pathway from Tox21 library - cell viability counter screen (AID 1224834); also: nearly all actives have a fitted effect of over 30% in size
Outline: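 CellTiter-Fluor fluorescence, read after 30 min at 37 C, measures viability of ERR cells. Cells plated at 2,000/well and incubated 6 h before pin-tool compound addition, then exposed 17.5 hours at 37 C.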

[2] = molecular target: Luciferin 4-monooxygenase (Photinus pyralis) (UniProt P08659); experiment: qHTS assay to identify small molecule inhibitors of firefly luciferase (AID 1224835); also: nearly all actives have a fitted effect of over 25% in size; also: potency is read from the fitted curve at half-maximal effect; as to activity change, negative = inhibition: series mostly up to about 120 µM
Outline: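 Quantitative HTS format; KM concentrations of both substrates. Purified P. pyralis FLuc activity quantified from luminescence images.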

[3] = qHTS assay to identify small molecule agonists of the constitutive androstane receptor (CAR) signaling pathway - cell viability counter screen (AID 1224836); also: series mostly up to about 92 µM; nearly all actives have a fitted effect of over 45% in size
Outline: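 23 h treatment, 37 C, 5% CO2. Cell line: HepG2 stably expressing hCAR with a CYP2B6-2.2kb construct. Co-treatment: PK11195, 0.75 uM final. Read-out: CellTiter-Fluor fluorescence intensity.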

[4] = qHTS assay to identify small molecule antagonists of the constitutive androstane receptor (CAR) signaling pathway - cell viability counter screen (AID 1224837); also: series mostly up to about 92 µM; nearly all actives have a fitted effect of over 45% in size
Outline: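 Cytotoxicity counter-screen: CellTiter-Fluor fluorescence after 23 h compound exposure (15-point qHTS) in double-stable HepG2-CYP2B6-hCAR cells, with 50 nM CITCO added.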

[5] = molecular target: Nuclear receptor subfamily 1 group I member 3 (Homo sapiens) (UniProt Q14994); experiment: qHTS assay to identify small molecule antagonists of the constitutive androstane receptor (CAR) signaling pathway (AID 1224838);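 also: HepG2 cells stably expressing hCAR with CYP2B6 luciferase reporter stimulated by CITCO; nearly all actives have a fitted effect of over 40% in size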
Outline: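 Antagonism measured as luciferase signal (ONE-Glo, 30 min, room temperature) in CAR-stimulated cells: HepG2-CYP2B6-hCAR double-stable line exposed 24 hr at 37 C to compound in a 15-point series plus 50 nM CITCO.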

[6] = molecular target: Nuclear receptor subfamily 1 group I member 3 (Homo sapiens) (UniProt Q14994); experiment: qHTS assay to identify small molecule agonists of the constitutive androstane receptor (CAR) signaling pathway (AID 1224839);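 also: HepG2 cells stably carrying human CAR and a CYP2B6 luciferase reporter; series mostly up to about 92 µM; nearly all actives have a fitted effect of over 15% in size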
Outline: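 Compounds tested at 15 concentrations on HepG2 cells stably harbouring hCAR and CYP2B6-2.2kb reporter constructs, co-treated with PK11195 (0.75 uM final), 24 h at 37 C; luminescent reporter signal quantified.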

[7] = qHTS assay to identify small molecule antagonists of the estrogen related receptor signaling pathway with the pleiotropic PPARgamma coactivator (PGC) from Tox21 10K library - cell viability counter screen (AID 1224840; active = well fitted cell-killing curve with a large enough effect in the repeat runs, not every such curve was filed as active; also: nearly all actives have a fitted effect of over 40% in size)
Outline: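 Counter-screen for cytotoxicity: after 17.5 h compound exposure at 37 C, CellTiter-Fluor reagent added to PGC/ERR cells for 30 min and fluorescence read. Cells were seeded at 2,000 per well 6 h before dosing.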

[8] = qHTS assay to identify small molecule agonists of the estrogen related receptor signaling pathway with the pleiotropic PPARgamma coactivator (PGC) from Tox21 10K library (AID 1224842); also: nearly all actives have a fitted effect of over 15% in size; also: potency is read from the fitted curve at half-maximal effect
Outline: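 PGC/ERR reporter cells (NTP line) were seeded 2,000 per well, rested 6 h at 37 C/5% CO2, then pin-dosed with compounds in DMSO for 18 h at 37 C; luciferase read by One-Glo luminescence after 30 min at room temperature.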

[9] = molecular target: Thyrotropin receptor (Homo sapiens) (UniProt P16473); experiment: qHTS assay to identify small molecule agonists of the thyroid stimulating hormone receptor (TSHR) signaling pathway (AID 1224843; calls by dose curve; also: nearly all actives have a fitted effect of over 45% in size)
Outline: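 Compounds are titrated over 15 concentrations, in triplicate, onto TSHR-HEK293 cells seeded at 800/well. Plates sit 30 min at room temperature before cAMP-d2 and anti-cAMP cryptate are added; signal is read after a further hour.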

[10] = qHTS assay to identify small molecule antagonists of the estrogen related receptor signaling pathway with the pleiotropic PPARgamma coactivator (PGC) from Tox21 10K library (AID 1224841; call rule not given here; also: series mostly up to about 92 µM; actives are mostly falling curves and most rising ones were filed inactive; nearly all actives have a fitted effect of over 50% in size)
Outline: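 Luminescence (One-Glo, 30 min at room temperature) after 18 h compound treatment at 37 C of PGC/ERR reporter cells plated at 2,000 cells/well and settled 6 h beforehand.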

Chain of Nuclear receptor subfamily 1 group I member 3 (Homo sapiens) (Q14994 whole entry, looked up): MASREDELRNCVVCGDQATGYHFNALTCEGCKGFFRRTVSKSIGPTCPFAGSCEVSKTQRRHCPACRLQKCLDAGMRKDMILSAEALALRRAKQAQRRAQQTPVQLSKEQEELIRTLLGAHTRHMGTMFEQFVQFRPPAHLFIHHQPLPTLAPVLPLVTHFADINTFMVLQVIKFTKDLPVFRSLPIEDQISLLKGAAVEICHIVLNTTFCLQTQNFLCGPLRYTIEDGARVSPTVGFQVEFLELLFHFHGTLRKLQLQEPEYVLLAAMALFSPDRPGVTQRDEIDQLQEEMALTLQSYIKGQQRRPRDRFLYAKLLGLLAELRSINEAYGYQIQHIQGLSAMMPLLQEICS
Chain of Luciferin 4-monooxygenase (Photinus pyralis) (P08659 whole entry, looked up): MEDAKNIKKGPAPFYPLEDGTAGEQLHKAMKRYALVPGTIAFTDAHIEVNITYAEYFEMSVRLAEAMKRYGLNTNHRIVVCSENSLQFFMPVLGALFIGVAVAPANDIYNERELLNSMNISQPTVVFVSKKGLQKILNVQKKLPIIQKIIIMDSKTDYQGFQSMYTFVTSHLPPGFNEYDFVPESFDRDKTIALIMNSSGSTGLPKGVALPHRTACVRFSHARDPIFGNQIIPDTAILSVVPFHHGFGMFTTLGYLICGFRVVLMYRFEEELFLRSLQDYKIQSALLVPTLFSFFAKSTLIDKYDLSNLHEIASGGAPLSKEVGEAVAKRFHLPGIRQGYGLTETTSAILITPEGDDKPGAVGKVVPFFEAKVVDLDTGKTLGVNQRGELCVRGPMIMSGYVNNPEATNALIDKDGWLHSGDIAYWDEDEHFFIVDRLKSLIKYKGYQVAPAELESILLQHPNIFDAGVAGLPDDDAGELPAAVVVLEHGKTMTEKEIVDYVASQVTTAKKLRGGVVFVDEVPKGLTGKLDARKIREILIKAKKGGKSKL
Chain of Thyrotropin receptor (Homo sapiens) (P16473 whole entry, looked up): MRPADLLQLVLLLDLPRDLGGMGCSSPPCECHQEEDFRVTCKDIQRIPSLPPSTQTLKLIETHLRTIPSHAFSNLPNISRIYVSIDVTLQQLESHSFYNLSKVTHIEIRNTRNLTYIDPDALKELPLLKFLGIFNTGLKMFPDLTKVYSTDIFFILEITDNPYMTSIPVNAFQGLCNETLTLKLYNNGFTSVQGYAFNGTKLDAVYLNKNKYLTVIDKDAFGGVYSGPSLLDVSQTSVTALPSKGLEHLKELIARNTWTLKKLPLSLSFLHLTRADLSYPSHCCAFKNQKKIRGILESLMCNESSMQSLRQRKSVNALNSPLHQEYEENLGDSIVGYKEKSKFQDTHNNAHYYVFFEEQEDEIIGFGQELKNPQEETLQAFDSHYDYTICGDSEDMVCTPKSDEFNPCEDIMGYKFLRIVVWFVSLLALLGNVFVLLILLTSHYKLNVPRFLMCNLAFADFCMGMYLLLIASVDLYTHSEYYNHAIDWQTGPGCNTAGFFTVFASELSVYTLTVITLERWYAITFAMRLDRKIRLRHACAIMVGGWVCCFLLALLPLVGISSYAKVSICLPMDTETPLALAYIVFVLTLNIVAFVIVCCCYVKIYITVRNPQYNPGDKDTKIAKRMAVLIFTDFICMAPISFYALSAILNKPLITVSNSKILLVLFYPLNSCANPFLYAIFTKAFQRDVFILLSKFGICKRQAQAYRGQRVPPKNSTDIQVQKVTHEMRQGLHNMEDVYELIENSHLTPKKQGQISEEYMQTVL

## NS(=O)(=O)Cc1noc2ccccc12
[1]
  Potency: inactive
[2]
  Potency: inactive
[3]
  outcome: inactive
[4]
  outcome: inactive
[5]
  Potency: inactive
[6]
  Potency: inactive
[7]
  outcome: inactive
[8]
  Potency: inactive
[9]
  Potency: inactive

## C=CCOCC(O)CO (configuration not stated)
[1]
  Potency: inactive
[2]
  Potency: inactive
[3]
  outcome: inactive
[4]
  outcome: inactive
[5]
  Potency: inactive
[6]
  Potency: inactive
[7]
  outcome: inactive
[9]
  Potency: inactive

## CC(C#N)(CCC(=O)O)N=NC(C)(C#N)CCC(=O)O (configuration not stated)
[1]
  Potency: inactive
[2]
  Potency: inactive
[3]
  outcome: inactive
[4]
  outcome: inactive
[5]
  Potency: inactive
[6]
  Potency: inactive
[7]
  outcome: inactive
[10]
  Potency: inactive
[8]
  Potency: inactive
[9]
  Potency: inactive

## C=CC(C)(CCC=C(C)C)OC(=O)CC (configuration not stated)
[1]
  Potency: inactive
[2]
  Potency: inactive
[3]
  outcome: inactive
[4]
  outcome: inactive
[5]
  Potency: inactive
[6]
  Potency: inactive
[7]
  outcome: inactive
[9]
  Potency: inactive

## O=Cc1cccc(Br)c1
[1]
  Potency: inactive
[2]
  Potency: inactive
[3]
  outcome: inactive
[4]
  outcome: inactive
[5]
  Potency: inactive
[6]
  Potency: inactive
[7]
  outcome: inactive
[10]
  Potency: inactive
[8]
  Potency: inactive
[9]
  Potency: inactive

## CC1=CCC(O)(C(C)C)CC1 (configuration not stated)
[1]
  Potency: inactive
[2]
  Potency: inactive
[3]
  outcome: inactive
[4]
  outcome: inactive
[5]
  Potency: inactive
[6]
  Potency: inactive
[7]
  outcome: inactive
[9]
  Potency: inactive

## C=COC(=O)C(C)(CC)CCC(C)C (configuration not stated)
[1]
  Potency: inactive
[2]
  Potency: inactive
[3]
  outcome: inactive
[4]
  outcome: inactive
[5]
  Potency: inactive
[6]
  Potency: inactive
[7]
  outcome: inactive

## CN(C)[C@@H]1C(=O)C(C(=O)NCN2CCCC2)=C(O)[C@@]2(O)C(=O)C3=C(O)c4c(O)cccc4[C@@](C)(O)C3C[C@@H]12 (some centres not stated)
[1]
  Potency: inactive
[2]
  Potency: inactive
[3]
  outcome: inactive
[4]
  outcome: inactive
[5]
  Potency: inactive
[6]
  Potency: inactive
[7]
  outcome: inactive
[9]
  Potency: inactive

## COc1ccccc1OCC1CNC(=O)O1 (configuration not stated)
[1]
  Potency: inactive
[2]
  Potency: inactive
[3]
  outcome: inactive
[4]
  outcome: inactive
[5]
  Potency: inactive
[6]
  Potency: inactive
[7]
  outcome: inactive
[8]
  Potency: inactive
[9]
  Potency: inactive

## O=C(CO)[C@@H](O)[C@H](O)[C@@H](O)CO
[1]
  Potency: inactive
[2]
  Potency: inactive
[3]
  outcome: inactive
[4]
  outcome: inactive
[5]
  Potency: inactive
[6]
  Potency: inactive
[7]
  outcome: inactive
[8]
  Potency: inactive
[9]
  Potency: inactive

## CC[C@H]1OC(=O)[C@H](C)[C@@H](O[C@H]2C[C@@](C)(OC)[C@@H](O)[C@H](C)O2)[C@H](C)[C@@H](O[C@@H]2O[C@H](C)C[C@H](N(C)C)[C@H]2O)[C@](C)(OC)C[C@@H](C)C(=O)[C@H](C)[C@@H](O)[C@]1(C)O
[1]
  Potency: inactive
[2]
  Potency: inactive
[3]
  outcome: inactive
[4]
  outcome: inactive
[5]
  Potency: inactive
[6]
  Potency: inactive
[7]
  outcome: inactive
[8]
  Potency: inactive

## CC(C)(CCC(=O)O)C(=O)O
[1]
  Potency: inactive
[2]
  Potency: inactive
[3]
  outcome: inactive
[4]
  outcome: inactive
[5]
  Potency: inactive
[6]
  Potency: inactive
[7]
  outcome: inactive

## CC(CC=O)CC(C)(C)C (configuration not stated)
[1]
  Potency: inactive
[2]
  Potency: inactive
[3]
  outcome: inactive
[4]
  outcome: inactive
[5]
  Potency: inactive
[6]
  Potency: inactive
[7]
  outcome: inactive
[9]
  Potency: inactive

## CN1C(C)(C)CC(O)CC1(C)C
[1]
  Potency: inactive
[2]
  Potency: inactive
[3]
  outcome: inactive
[4]
  outcome: inactive
[6]
  Potency: inactive
[7]
  outcome: inactive
[9]
  Potency: inactive

## COc1cccc(OC)c1C(=O)N[C@@H]1C(=O)N2[C@@H]1SC(C)(C)[C@@H]2C(=O)O
[1]
  Potency: inactive
[2]
  Potency: inactive
[3]
  outcome: inactive
[4]
  outcome: inactive
[5]
  Potency: inactive
[6]
  Potency: inactive
[7]
  outcome: inactive
[9]
  Potency: inactive

## NC(=O)N[C@@H](CCC(=O)O)C(=O)O
[1]
  Potency: inactive
[2]
  Potency: inactive
[3]
  outcome: inactive
[4]
  outcome: inactive
[5]
  Potency: inactive
[6]
  Potency: inactive
[7]
  outcome: inactive
[9]
  Potency: inactive

## CCCC[N+](C)(CCCC)CCCC
[1]
  Potency: inactive
[2]
  Potency: inactive
[3]
  outcome: inactive
[4]
  outcome: inactive
[5]
  Potency: inactive
[6]
  Potency: inactive
[7]
  outcome: inactive
[9]
  Potency: inactive

## CC(C)(C)OC(=O)c1cccc(N)c1
[1]
  Potency: inactive
[2]
  Potency: 57.9 µM (active)
[3]
  outcome: inactive
[4]
  outcome: inactive
[5]
  Potency: inactive
[6]
  Potency: inactive
[7]
  outcome: inactive
[9]
  Potency: inactive

## O=C(CO)[C@@H](O)[C@H](O)[C@H](O)CO
[1]
  Potency: inactive
[2]
  Potency: inactive
[3]
  outcome: inactive
[4]
  outcome: inactive
[6]
  Potency: inactive
[7]
  outcome: inactive
[10]
  Potency: inactive
[8]
  Potency: 0.0017 µM (active)
[9]
  Potency: inactive

## CC[N+](CC)(CC)CCOc1cccc(OCC[N+](CC)(CC)CC)c1OCC[N+](CC)(CC)CC
[1]
  Potency: inactive
[2]
  Potency: inactive
[3]
  outcome: inactive
[4]
  outcome: inactive
[6]
  Potency: inactive
[7]
  outcome: inactive
[9]
  Potency: inactive

## CCCCN1C=CN(C)C1
[1]
  viability change, negative = cytotoxic: 0.161% [at 19 µM]
[2]
  activity change, negative = inhibition: -0.0434% [at 23.6 µM]
[3]
  viability change, negative = cytotoxic: 5.36% [at 19 µM]
[4]
  activity change, negative = cytotoxicity: -1.55% [at 19 µM]
[6]
  activation: -0.414% [at 19 µM]
[7]
  viability change, negative = cytotoxic: 1.46% [at 19 µM]
[8]
  activation: 0.537% [at 19 µM]
[9]
  activation: 2.47% [at 19 µM]

## C=C(C)C(=O)OCCOCCOCCOCCOC(=O)C(=C)C
[1]
  Potency: inactive
[2]
  Potency: inactive
[3]
  outcome: inactive
[4]
  outcome: inactive
[5]
  Potency: inactive
[6]
  Potency: inactive
[7]
  outcome: inactive
[9]
  Potency: inactive

## CCCCCCC1CCC(=O)O1 (configuration not stated)
[1]
  Potency: inactive
[2]
  Potency: inactive
[3]
  outcome: inactive
[4]
  outcome: inactive
[6]
  Potency: inactive
[7]
  outcome: inactive
[10]
  Potency: inactive
[8]
  Potency: inactive
[9]
  Potency: inactive

## CC(=O)N1C[C@H](O)C[C@H]1C(=O)O
[1]
  Potency: inactive
[2]
  Potency: inactive
[3]
  outcome: inactive
[4]
  outcome: inactive
[5]
  Potency: inactive
[6]
  Potency: inactive
[7]
  outcome: inactive
[9]
  Potency: inactive

## CC1CCC(CO)CC1 (configuration not stated)
[1]
  Potency: inactive
[2]
  Potency: inactive
[3]
  outcome: inactive
[4]
  outcome: inactive
[5]
  Potency: inactive
[6]
  Potency: inactive
[7]
  outcome: inactive
[9]
  Potency: inactive

## C[N+]1(CC2COC(c3ccccc3)(c3ccccc3)O2)CCCCC1 (configuration not stated)
[1]
  viability change, negative = cytotoxic: 7.36% [at 19 µM]
[2]
  activity change, negative = inhibition: -3.43% [at 23.6 µM]
[3]
  viability change, negative = cytotoxic: 1.16% [at 19 µM]
[4]
  activity change, negative = cytotoxicity: 4.57% [at 19 µM]
[6]
  activation: -2.79% [at 19 µM]
[7]
  viability change, negative = cytotoxic: -2.82% [at 19 µM]
[8]
  activation: 0.389% [at 19 µM]
